{
  "source": "PubChem BioAssay",
  "data": [
    {"test_system": "Fibrinogen (Alexa647-labelled)", "assay": "fibrinogen binders on compound microarrays, profiling panel, artefact control for SMM control-protein annotation, biochemical, small-molecule microarray, 635/667 nm fluorescence (AID 1131);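 note: z-score merges 667 nm fluorescence with per-spot signal-to-noise over triplicate slides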", "details": "fibrinogen-A647 binding fluorescence, higher = more signal", "values": [
      {"compound": "CCOC(=O)C[C@H]1[C@H](OC(=O)Cc2ccc3c(c2)OCO3)[C@@H](NC(=O)Cc2ccc(OC)cc2)c2cc(OCCCO)ccc2N1C(=O)Cc1ccc(OC)cc1", "composite z-score": 0.239},
      {"compound": "COC(=O)[C@@]1(Cc2ccccc2)[C@H]2c3cc(C(=O)N4CCCC4)n(Cc4ccc(OC)c(OC)c4)c3C[C@H]2CN1C(=O)c1ccccc1", "composite z-score": 1.03},
      {"compound": "[N-]=[N+]=Nc1ccccc1C[C@]1(C(=O)N2CCOCC2)N=C(c2ccc(OCCCO)cc2)O[C@H]1c1ccccc1N=[N+]=[N-]", "composite z-score": 0.96},
      {"compound": "CC(C)(C)N1CC=CC23O[C@@H]4/C=C\\CCCOC(=O)C4[C@H]2C(=O)N(CCCO)[C@@H]3C1=O", "note": "(stereo not given in full)", "composite z-score": -2.06},
      {"compound": "COc1ccc(CCNC(=O)[C@@H]2c3ccccc3C(=O)N(Cc3ccccc3OC)[C@H]2c2ccc(CO)cc2)cc1", "composite z-score": 0.406},
      {"compound": "NC(=O)NCC#Cc1ccc2c(c1)[C@]1(C(=O)N2)[C@H](c2ccc(OCCO)cc2)N2[C@H](c3ccccc3)[C@H](c3ccccc3)OC(=O)[C@H]2[C@@H]1C(=O)O", "composite z-score": 0.755},
      {"compound": "COc1ccc(C(=O)Nc2ccc3c(c2)[C@@]2(O[C@H](CCO)[C@@H]([Si](C)(C)c4ccc(OC)cc4)[C@@H]2C)C(=O)N3Cc2ccccc2)cc1", "composite z-score": 0.592},
      {"compound": "COC(=O)C1=CC(CCCO)=CC(c2cccs2)N(Cc2cc3c(cc2Br)OCO3)C=C1C(=O)OC", "note": "(stereo not given)", "composite z-score": 0.999},
      {"compound": "O=C1O[C@H](c2ccccc2)[C@H](c2ccccc2)N2[C@H]1[C@@H](C(=O)O)[C@]1(C(=O)Nc3ccc(C#CCCO)cc31)[C@H]2c1ccc(OCCO)cc1", "composite z-score": 0.974},
      {"compound": "CCOC(=O)C[C@H]1[C@H](OC(=O)Cc2ccc3c(c2)OCO3)[C@@H](NC(=O)c2ccc3ccccc3n2)c2cc(OCCCO)ccc2N1C(=O)Cc1ccc(OC)cc1", "composite z-score": 0.557}
    ]}
  ]
}
